# Test results: PubChem BioAssay (NCI)
# The panel holds about 83,000 compounds, 20% with a hit somewhere; the sample as a whole holds those more often.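 Plates (96-well) were seeded with cells, treated with compound at one concentration, and incubated for 48 hours before percent growth was determined.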 Active and inactive are the calls of the source. The calls were made as follows: active = growth percent below 10; inactive = the rest.
# System: MDA-MB-468 breast
# Test: NCI-60 one-dose screen, 48 h (100 = growth as untreated, 0 = no growth, -100 = all killed)
# Settings: 10 µM unless noted
row,Compound,growth
1,CC(=O)/C(=C/c1ccc([N+](=O)[O-])cc1)C(=O)c1ccccc1,114% (inactive)
2,Nc1ccc(Br)cn1,93.6% (inactive)
3,CC1(C)N=C(N)N=C(N)N1c1cccc(CCCCc2ccccc2)c1,-57.7% (active)
4,N#CC1=C(N)Oc2c(sc3c(Br)cccc23)C1c1ccccn1 (stereo not given),25.6% (inactive)
5,COc1ccc(C(C)C=O)cc1 (stereo not given),134% (inactive)
6,CCCOCC(O)CNCCN (stereo not given),106% (inactive)
7,COc1ccc(OC)c(/C=C/c2nc(SCc3ccccc3)n(-c3ccc(Cl)cc3)n2)c1,34.4% (inactive)
8,COc1ccc(CCCc2c3[n+](cc4c(OC)c(OC)ccc24)CCc2cc4c(cc2-3)OCO4)cc1,1.74% (active)
9,O=C1c2cc3c(cc2-c2c1c1ccc(F)cc1c(=O)n2C[C@H](O)[C@H](O)[C@H](O)CO)OCO3,-39.9% (active)
10,O=C1CSC(=S)N1Cc1cccnc1,47.6% (inactive)
11,N#CCCN(CCCN1CCOCC1)CN1C(=O)c2ccccc2C1=O,92.2% (inactive)
12,O=C(NNc1nc2cc(F)cc(F)c2n2cccc12)c1cnccn1,-10.9% (active)
13,CCOc1cccc(C2CC(=O)Nc3cc4c(cc32)OCO4)c1 (stereo not given),34.2% (inactive)
14,O=C1Nc2ccccc2/C1=N/N=C/c1ccc(OC2OC(CO)C(O)C(O)C2O)cc1 (stereo not given),112% (inactive)
15,O=C(/C=C/c1ccc(F)cc1)c1ccc(O)cc1,83% (inactive)
16,COc1cc(C(=O)/C=C/c2c(-c3cccs3)nc3sccn23)cc(OC)c1OC,-49.5% (active)
17,COc1ccc(Sc2[nH]c(C=O)c3ccccc23)cc1,9.32% (active)
18,Oc1ccc(-c2nnc(SCc3ccc(O)c4ncccc34)n2-c2ccccc2)cc1,-13.6% (active)
19,O=C1CC(c2ccccc2)Cc2nc3ccc(Br)cc3cc21 (stereo not given),0.354% (active)
20,NC(=O)c1c(NC(=O)c2ccccc2)sc2c1CCC(=O)C2,-5.34% (active)

row,Compound,growth
1,COc1cc(C2CC(c3ccccc3)=NN2C=O)ccc1Oc1nc2c(c(=O)n(C)c(=O)n2C)n1C (stereo not given),63.9% (inactive)
2,COc1cc(C2C3=C(COC3=O)N(CCO)c3cc4c(cc32)CCC4)cc(OC)c1O (stereo not given),-21.7% (active)
3,O=C(O)c1ccc(-c2ccc(/C=N/Nc3nc(Nc4ccccc4)nc(N4CCCCC4)n3)o2)cc1,92.1% (inactive)
4,COC(=O)[C@@H](Cc1c[nH]c2ccccc12)NC(=O)/C=C/c1ccccc1,19.6% (inactive)
5,c1ccc(-c2n(Cc3ccc4ccccc4c3)c3c4ccccc4c4ccccc4c3[n+]2Cc2ccc3ccccc3c2)cc1,-75.5% (active)
6,CC(C)(C)C(=O)/C=C/c1ccc([N+](=O)[O-])cc1,45.5% (inactive)
7,O=c1[nH]nc(-c2ccccc2)c2sc(NC(=S)Nc3ccc(Cl)cc3)nc12,95.6% (inactive)
8,CN(Cc1cccc(C(F)(F)F)c1)C(=O)[C@@H](CC(=O)N1CCC(N2CCCCC2)CC1)N1C(=O)[C@@H](N2C(=O)OC[C@@H]2c2ccccc2)[C@H]1/C=C/c1ccccc1,60.5% (inactive)
9,C[C@H]1[C@H](C)CC[C@]2(C(=O)N3CCN(C)CC3)CC[C@]3(C)C(=CC[C@@H]4[C@@]5(C)C/C(=C/c6ccco6)C(=O)C(C)(C)[C@@H]5CC[C@]43C)[C@H]12,19.2% [100 µM] (inactive)
10,Cc1cccc(C)c1-c1cc(Cc2ccc(Cl)cc2)c(=O)[nH]n1,96.9% (inactive)
11,O=C1NCN(c2ccccc2)C12CCN(CCCC(c1ccc(F)cc1)c1ccc(F)cc1)CC2,43% (inactive)
12,OCC(O)c1nc2ccc3[nH]ncc3c2c2c1CCCC2 (stereo not given),-28.1% (active)
13,Cn1c2ccccc2c2c3c(c4c5ccc(Br)cc5oc4c21)C(=O)N(O)C3=O,46.2% (inactive)
14,CCNC(=O)Oc1ccc(/C(=C(\C)c2ccc(Cl)cc2)c2ccc(OCCN(CC)CC)cc2)cc1,67.5% (inactive)
15,COc1ccc2c(-c3ccc(F)cc3)c(C#N)c(=NC(C)=O)oc2c1,-8.32% (active)
16,Cc1ccc(O)c(C(=O)O)c1,106% (inactive)
17,O=C1OCC2=C1C(c1cccc(Br)c1)c1cc3c(cc1N2CCO)CCC3 (stereo not given),-3.99% (active)
18,COc1cc(/C=N/n2cnc3oc(-c4ccccc4)cc3c2=N)cc(CN2CCN(C)CC2)c1O,91.9% (inactive)
19,N#C/C(=C\c1ccc(-c2ccc(Cl)c(Cl)c2)o1)c1nc(-c2ccco2)cs1,-38.2% (active)
20,CCCCS(=O)(=O)Oc1ccc(-c2nc(C)c(C(=O)OCC)s2)cc1C=O,52.1% (inactive)
